From PubChem BioAssay AID463212 (Sanford-Burnham Center for Chemical Genomics, 2010)
Hit rate of the full screen: of about 330,000 compounds, about 4,400 (1.3%) were called active.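 The calls were made as follows: active = growth inhibition of the mutant yeast at or above 50%; inactive = the rest.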 The entries come from a sample that favours actives as a whole.

test: growth inhibitors of tim23-1 mutant yeast, primary screen, luminescence, uHTS (AID 463212);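 also: temperature-sensitive mutant grown at 25 °C; plate controls were DMSO-treated mutant yeast for no effect and medium wells lacking yeast for full effect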; details: S. cerevisiae tim23-1 growth, BacTiter-Glo luminescence, 24 h; at 20 µM; hits give high values

inhibition, active:
O=C(N/N=C/C=C/c1ccco1)c1cccs1 59.4%
Cc1onc(NC(=O)c2ccc([N+](=O)[O-])o2)c1Br 55.6%
CCC1=NN(C(=O)Cc2ccc([N+](=O)[O-])cc2)C(O)(c2ccc(Br)cc2)C1 (stereo not given) 50%
N/C(=N\OC(=O)c1cc(-c2ccccc2)nc2ccccc12)c1ccncc1 79.2%
COc1ccc(C(=O)Nc2ccccc2C(=O)N/N=C/c2ccc(O)c(OC)c2)cc1 96%
Cn1nc(C(F)(F)F)c2cc(NC(=O)OCC(C)(C)C)sc21 50.2%
Cc1cc(N)n2nc(-c3ccc(C(C)(C)C)cc3)cc2n1 72.3%
COc1ccc(-c2cc(C3CCN(c4ncccc4[N+](=O)[O-])CC3)[nH]n2)cc1 57.6%
Cc1oc2c(c1C(=O)N1CCOCC1)C(=O)c1ccccc1C2=O 69%
COc1ccc2c(c1)C(=C(C#N)C#N)C(=O)N2CCc1ccccc1 70.8%
Cc1nn(-c2ccccc2)c(Cl)c1/C=C/C(=O)c1ccc(O)cc1 50.6%
CCCCC(CC)CNC(=O)C(=O)C1C(=O)Nc2ccccc21 (stereo not given) 51.7%
N/C(Cc1ccc([N+](=O)[O-])cc1)=N\OC(=O)COc1ccc2ccccc2c1 60.5%
O=C1[C@@H](c2ccccc2)[C@@H](c2ccccc2)N1c1cccnc1 70.3%
COc1ccc(CNC(=O)/C(C#N)=C/c2cccc(OC)c2OC)cc1 71.3%
Cc1ccc(C(=O)OC2=CC(=O)CC(C)(C)C2)cc1 52.8%

inhibition, inactive:
CCC(=O)Nc1sc(C(=O)Nc2ccccc2)c(C)c1C(=O)OC 32%
C/C(=N/NC(=O)CN1CCN(S(=O)(=O)c2ccc(Br)cc2)CC1)c1ccncc1 4.89%
Cc1cc(Cl)ccc1C(=O)C1CCCN(C(=O)c2nonc2C)C1 (stereo not given) 41.7%
O=C1OC(c2ccc(Cl)cc2)=N/C1=C\c1cccnc1 40.9%
CCc1ccc(NC(=O)NC(C)c2ccc3c(c2)OCO3)cc1 (stereo not given) 22.5%
COC(=O)c1c(NC(=O)C2CC(C)=C(C)CC2C(=O)O)sc2c1CCCCC2 (stereo not given) 27.7%
O=C(/C=C/c1ccc(N2CCOCC2)cc1)c1ccccc1 35.2%
Cc1ccc(N=Cc2c(O)n(-c3nccs3)c(=O)c3ccccc23)c(C)c1 -3.15%
O=C(Nc1ccc(N2CCOCC2)cc1)c1ccc2c(c1)OCO2 10.9%
Cc1ccnc(NC(=O)CCC(=O)N(CC(=O)NCCc2ccccc2)Cc2cccs2)c1 6.97%
COc1ccc(NC(=O)CSc2nc(NS(=O)(=O)c3ccc(C)cc3)cc(=O)[nH]2)cc1 2.94%
CSc1ccccc1-c1nnc(-c2ccc(Cl)cc2)o1 21.3%
CC(C)(C)c1ccc(C(=O)N2CCC(C(=O)N3CCCCC3)CC2)cc1 13.5%
Nc1nc2n(n1)C(c1ccco1)CC(c1ccc(Cl)c(Cl)c1)N2 (stereo not given) 20.6%
CC(=NCc1ccco1)c1c(C(F)(F)F)[nH]n(-c2nc3ccccc3s2)c1=O 22.4%
CCOC(=O)N1CCN(C(=O)c2cn(C)c3ccc(S(=O)(=O)N(CC)CC)cc3c2=O)CC1 2.29%
CC(=O)C[C@@H](O)CC(=O)[C@H]1OC(=O)CCCCCCc2ccccc21 12.8%
O=C1NC(Cc2ccc(O)cc2)c2nc3ccc(Cl)cc3c(=O)n2-c2ccccc21 (stereo not given) 15%
Cc1ccc(-n2c(=O)c(C#N)cc3c(=O)n4ccccc4nc32)cc1C -9.74%
O=C1NC[C@@H](Cc2ccc(O)cc2)N(CCc2cccc(F)c2)C1=O 11.4%
CCOc1ccccc1NC(=O)Cn1nnc(C(=O)NCc2cccs2)c1N 0.467%
O=C1N=C(N2CCCC2)S/C1=C\c1cccc(Br)c1 27.3%
Cc1ccc(NC(=O)Cn2c(=O)n(CCC(=O)NC3CCN(Cc4ccccc4)CC3)c(=O)c3ccccc32)cc1 -1.05%
Cc1ccc(N2C(=O)CC(Sc3ncn[nH]3)C2=O)cc1 (stereo not given) -0.146%
Cc1ccsc1C(=O)NNC(=O)COc1ccc(Br)cc1 -6.92%
CCOC(=O)C1CCN(C(=O)c2cccc(S(=O)(=O)N(CC)c3ccccc3)c2)CC1 14.3%
Cc1ccc(C(=O)NC23CC4CC(CC(C4)C2)C3)c(Cl)c1 20.2%
COc1ccc(OC)c(S(=O)(=O)n2c([N+](=O)[O-])cnc2C)c1 12.9%
CC(=O)n1c(C=Nc2ccccc2)c(O)c2ccccc21 10.8%
O=C(C[C@H]1C(=O)N(c2ccc(F)c(F)c2)C[C@@H]1Cc1ccccc1)Nc1ccccc1 13.5%
CC1(C)COC(c2cccn2Cc2ccccc2Cl)=N1 2.43%
CCOC(=O)Nc1ccc2c(c1)N(C(=O)CN1CCN3CCCC3C1)c1ccccc1CC2 (stereo not given) 11.3%
COc1cc(/C=C/C(=O)OCC(=O)NCCCc2ccccc2)ccc1O 16.5%
Fc1ccccc1/C=C1\CCCC2=C1Nc1ncnn1C2c1ccccc1F (stereo not given) 34%
COc1cccc(CN2CCN(Cc3ccc4cccc(F)c4n3)CC2CCO)c1 (stereo not given) 6.61%
Cn1nc(C(F)(F)F)c(-c2ccc(F)cc2)c1NC(=O)CSCC(=O)O -1.38%
O=C(Nc1ccccc1F)c1ccccc1-c1ccc(C(F)(F)F)cc1 16%
NC(=O)c1cc(-c2cccnc2)nc2ccc(Br)cc12 -4.37%
CCOC(=O)C[C@H]1c2ccc(C(F)(F)F)cc2S(=O)(=O)N1c1ccccc1 33.9%
CCCCCCCN=C(C)c1ccccc1O 5.76%
CC(=O)N1N=C(c2ccccc2)OC1c1cccnc1 (stereo not given) 0.277%
COc1ccc(/C=N/N(C)C2=NS(=O)(=O)c3ccccc32)cc1OC 1.27%
NS(=O)(=O)c1ccc(NC(=S)N2CCCC2)cc1 -14.9%
CCOC(=O)c1c(NC(C)=O)sc2c(O)c(Br)ccc12 20.3%
COc1ccc(C(=O)COC(=O)c2ccc3ccccc3n2)cc1 40.7%
CN(C)Cc1ccccc1C1(O)c2ccccc2CSc2ccccc21 (stereo not given) 34.6%
CCCOc1ccc(CN(CCO)CCO)cc1C(=O)OC 1.64%
O=C(Nc1ccc(N2CCN(C(=O)c3cccs3)CC2)cc1)c1cccnc1Cl 12.9%
COC(=O)c1sccc1NN1C(=O)c2ccccc2C1=O 13.6%
CCN(CC(=O)Nc1ccc(OC)cc1)C(=O)c1ccc(=O)n(Cc2ccccc2)n1 7.12%
COc1ccc(/C=C(\C#N)C(=O)OCC(=O)N(C)C2CCS(=O)(=O)C2)cc1 (stereo not given) -18.1%
CC(C)N(C(=O)[C@H]1C[C@H](CC(=O)NC(C)(C)C)C(=O)N2CCc3c([nH]c4ccc(Cl)cc34)[C@]12C)C(C)C 43.7%
COc1cccc(C2=CC(=O)C[C@H](c3ccc(OC)c(OC)c3)C2)c1 29%
O=C(NC1(C(F)(F)F)NC(=O)N(C2CCCCC2)C1=O)c1ccco1 (stereo not given) 14.4%
COc1ccc(C2/C(=C(/O)c3ccccc3)C(=O)C(=O)N2C)c(OC)c1 (stereo not given) 12%
CCN(CC)C(=O)CSc1nc2ccccc2n1CC(=O)N1CCN(c2ccccc2OC)CC1 12.6%
C=CCn1c(=O)c(C(=O)Nc2ncccc2O)c(O)c2ccccc21 33.8%
O=C1CCC[C@@H]2CC(N3CCCCC3)C[C@@H]3CCN1[C@H]23 (stereo not given in full) 29.3%
Cc1cc(C)cc(NC(=O)N2CCCCCCC2)c1 27.5%
COc1cccc(C(=O)Nc2nc3ccc(S(C)(=O)=O)cc3s2)c1 23.6%
COc1cc(NS(=O)(=O)c2ccc(NC(=O)c3ccc(S(=O)(=O)N4CCCCC4)cc3)cc2)ncn1 3.91%
CN(Cc1ccccc1)C(=O)COC(=O)c1ccccc1Nc1ccccc1 42%
CC[C@@H]1Cc2cc(O)ccc2C2=C1c1ccc(O)cc1C[C@H]2CC -6.54%
CC(=O)Nc1ccc(S(=O)(=O)N2CCN(C(=O)c3ccccc3F)CC2)cc1 3.67%
O=C(O)C#Cc1cccc2ccccc12 7.2%
O=C(NC1CCCC1)C(c1ccc(Cl)cc1)N(C(=O)c1csnn1)C1CC1 (stereo not given) 11.6%
O=C1c2ccccc2C(=O)N1CCC(c1ccccc1)c1ccco1 (stereo not given) 22.6%
CCCCN1C(=O)CC(N2CCOCC2)C1=O (stereo not given) -1.61%
Cc1c(C(=O)N2CCCc3ccccc32)oc2ccccc12 23.8%
CC[C@]12c3[nH]c4ccc(Cl)cc4c3CCN1C(=O)[C@@H](CC(=O)NCCN1CCOCC1)C[C@@H]2C(=O)N1CCN(C(=O)C2CC2)CC1 24.7%
O=C(COC(=O)c1ccccc1)c1ccc2c(c1)OCCO2 16.5%
Cc1ccc(NN=C2C(=O)OC(C)(C)OC2=O)c(C)c1 -2.58%
C=CCOc1ccc(/C=C2/C(=O)ON=C2C)cc1OCC 22.6%
Cc1cccc(-n2ncc(Cl)c(Cl)c2=O)c1 13.8%
OCCN1CCN(c2nnc(-c3ccccc3)c3ccccc23)CC1 -13.1%
Cc1ccc(NS(=O)(=O)c2ccc3c(c2)oc(=O)n3C)c(C)c1 21.8%
Cc1[nH]n(C)c(=O)c1N=Nc1ccc(S(C)(=O)=O)cc1 11.7%
CC(C)OC(=O)Cn1nc(C(F)(F)F)c2c1CCCC2 -5.77%
CN1CN(C)c2ccc([N+](=O)[O-])c3cccc1c23 9.47%
